{
  "source": "the supplement of paper PMC8728848",
  "experiment_in_all_cases": "glycan array binding signal (z-score within array); higher = stronger binding",
  "details_in_all_cases": "glycan notation: IUPAC condensed, linker removed; mutation: N224Q",
  "key": {"Fuc(a1-2)Gal": {"target": "Fuc(a1-2)Gal", "how_it_was_run": "(§1)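 Glycan array binding is given as a within-array Z-score, which can be read as non-binding when negative. The arrays, 3228 of them, came from the Consortium for Functional Glycomics database and were retained only where the protein sequence was available. Z-scores were averaged across arrays of the same protein sequence at different concentrations or buffers and across linkers.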"}, "[1]": {"target": "Fuc(a1-2)Gal(b1-3)GlcNAc(b1-3)GalNAc", "how_it_was_run": "as §1"}, "[2]": {"target": "Fuc(a1-2)Gal(b1-3)[Fuc(a1-4)]GlcNAc(b1-2)Man(a1-3)[Fuc(a1-2)Gal(b1-3)[Fuc(a1-4)]GlcNAc(b1-2)Man(a1-6)]Man(b1-4)GlcNAc(b1-4)[Fuc(a1-6)]GlcNAc(b1-4)[Fuc(a1-6)]GlcNAc", "how_it_was_run": "as §1"}, "Fuc(a1-2)Gal(b1-4)Glc6S": {"target": "Fuc(a1-2)Gal(b1-4)Glc6S", "how_it_was_run": "as §1"}, "[3]": {"target": "Fuc(a1-2)Gal(b1-4)GlcNAc(b1-3)Gal(b1-4)GlcNAc(b1-2)Man(a1-3)[Fuc(a1-2)Gal(b1-4)GlcNAc(b1-3)Gal(b1-4)GlcNAc(b1-2)Man(a1-6)]Man(b1-4)GlcNAc(b1-4)GlcNAc", "how_it_was_run": "as §1"}, "[4]": {"target": "Fuc(a1-2)Gal(b1-4)[Fuc(a1-3)]GlcNAc", "how_it_was_run": "as §1"}, "[5]": {"target": "Fuc(a1-2)Gal(b1-4)[Fuc(a1-3)]GlcNAc(b1-3)Gal(b1-4)[Fuc(a1-3)]GlcNAc", "how_it_was_run": "as §1"}, "[6]": {"target": "Fuc(a1-2)Gal(b1-4)[Fuc(a1-3)]GlcNAc(b1-3)Gal(b1-4)[Fuc(a1-3)]GlcNAc(b1-3)Gal(b1-4)[Fuc(a1-3)]GlcNAc", "how_it_was_run": "as §1"}, "Fuc(a1-2)Gal6S(b1-4)Glc": {"target": "Fuc(a1-2)Gal6S(b1-4)Glc", "how_it_was_run": "as §1"}, "[7]": {"target": "Fuc(a1-2)[Gal(a1-3)]Gal(b1-4)GlcNAc(b1-2)Man", "how_it_was_run": "as §1"}, "[8]": {"target": "Fuc(a1-2)[Gal(a1-3)]Gal(b1-4)GlcNAc(b1-2)Man(a1-3)[Fuc(a1-2)[Gal(a1-3)]Gal(b1-4)GlcNAc(b1-2)Man(a1-6)]Man(b1-4)GlcNAc(b1-4)[Fuc(a1-6)]GlcNAc", "how_it_was_run": "as §1"}, "[9]": {"target": "Fuc(a1-2)[Gal(a1-4)]Gal(b1-4)GlcNAc", "how_it_was_run": "as §1"}, "[10]": {"target": "Fuc(a1-2)[GalNAc(a1-3)]Gal", "how_it_was_run": "as §1"}, "[11]": {"target": "Fuc(a1-2)[GalNAc(a1-3)]Gal(b1-4)Glc", "how_it_was_run": "as §1"}, "[12]": {"target": "Fuc(a1-2)[GalNAc(a1-3)]Gal(b1-4)GlcNAc(b1-3)GalNAc", "how_it_was_run": "as §1"}, "[13]": {"target": "Fuc(a1-2)[GalNAc(a1-4)]Gal(b1-4)GlcNAc", "how_it_was_run": "as §1"}, "Fuc(a1-3)GlcNAc": {"target": "Fuc(a1-3)GlcNAc", "how_it_was_run": "as §1"}, "[14]": {"target": "Fuc(a1-3)[Gal(b1-4)]GlcNAc(b1-2)Man", "how_it_was_run": "as §1"}, "[15]": {"target": "Fuc(a1-3)[Gal(b1-4)]GlcNAc(b1-3)Gal(b1-4)[Fuc(a1-3)]GlcNAc", "how_it_was_run": "as §1"}, "[16]": {"target": "Fuc(a1-3)[Gal(b1-4)]GlcNAc(b1-6)[Gal(b1-3)GlcNAc(b1-3)]Gal(b1-4)Glc", "how_it_was_run": "as §1"}, "[17]": {"target": "Fuc(a1-3)[Gal(b1-4)]GlcNAc6S", "how_it_was_run": "as §1"}, "Fuc(a1-4)GlcNAc": {"target": "Fuc(a1-4)GlcNAc", "how_it_was_run": "as §1"}, "Fuc(b1-3)GlcNAc": {"target": "Fuc(b1-3)GlcNAc", "how_it_was_run": "as §1"}, "[18]": {"target": "Gal(b1-3)GalNAc(a1-3)[Fuc(a1-2)]Gal(b1-4)Glc", "how_it_was_run": "as §1"}, "[19]": {"target": "Gal(b1-3)GlcNAc(b1-2)[Gal(b1-3)GlcNAc(b1-6)]Man(a1-6)[Gal(b1-3)GlcNAc(b1-2)Man(a1-3)]Man(b1-4)GlcNAc(b1-4)GlcNAc", "how_it_was_run": "as §1"}, "[20]": {"target": "Gal(b1-3)GlcNAc(b1-6)Gal(b1-4)GlcNAc", "how_it_was_run": "as §1"}, "Gal(b1-3)GlcNAc6S": {"target": "Gal(b1-3)GlcNAc6S", "how_it_was_run": "as §1"}, "Gal(b1-4)GlcNAc": {"target": "Gal(b1-4)GlcNAc", "how_it_was_run": "as §1"}, "[21]": {"target": "Gal(b1-4)GlcNAc(b1-2)Man(a1-3)[Gal(b1-4)GlcNAc(b1-2)Man(a1-6)]Man(b1-4)GlcNAc(b1-4)GlcNAc", "how_it_was_run": "as §1"}, "[22]": {"target": "Gal(b1-4)GlcNAc(b1-2)Man(a1-3)[Gal(b1-4)GlcNAc(b1-2)Man(a1-6)]Man(b1-4)GlcNAc(b1-4)[Fuc(a1-6)]GlcNAc", "how_it_was_run": "as §1"}},
  "note": "About 410 targets per protein were measured; listed, in parts, are those with the strongest signals and a random draw of the rest.",
  "data": [
    {"binder": "AAL (Aleuria aurantia) (protein) MPTEFLYTSKIAAISWAATGGRQQRVYFQDLNGKIREAQRGGDNPWTGGSSQNVIGEAKLFSPLAAVTWKSAQGIQIRVYCVNKDNILSEFVYDGSKWITGQLGSVGVKVGSNSKLAALQWGGSESAPPNIRVYYQKSNGSGSSIHEYVWSGKWTAGASFGSTVPGTGIGATAIGPGRLRIYYQATDNKIREHCWDSNSWYVGGFSASASAGVSIAAISWGSTPQIRVYWQKGREELYEAAYGGSWNTPGQIKDASRPTPSLPDTFIAANSSGNIDISVFFQASGVSLQQWQWISGKGWSIGAVVPTGTPAGW", "values": [
      {"measurement": "glycan array binding signal (z-score)", "setting": "Fuc(a1-2)Gal", "value": 4.67},
      {"measurement": "glycan array binding signal (z-score)", "setting": "[1]", "value": -0.263},
      {"measurement": "glycan array binding signal (z-score)", "setting": "[2]", "value": 0.006},
      {"measurement": "glycan array binding signal (z-score)", "setting": "Fuc(a1-2)Gal(b1-4)Glc6S", "value": 2.29},
      {"measurement": "glycan array binding signal (z-score)", "setting": "[3]", "value": 6.34},
      {"measurement": "glycan array binding signal (z-score)", "setting": "[4]", "value": 3.69},
      {"measurement": "glycan array binding signal (z-score)", "setting": "[5]", "value": 3.57},
      {"measurement": "glycan array binding signal (z-score)", "setting": "[6]", "value": 3.95},
      {"measurement": "glycan array binding signal (z-score)", "setting": "Fuc(a1-2)Gal6S(b1-4)Glc", "value": 3.32},
      {"measurement": "glycan array binding signal (z-score)", "setting": "[7]", "value": -0.285},
      {"measurement": "glycan array binding signal (z-score)", "setting": "[8]", "value": -0.153},
      {"measurement": "glycan array binding signal (z-score)", "setting": "[9]", "value": 5.8},
      {"measurement": "glycan array binding signal (z-score)", "setting": "[10]", "value": 0.989},
      {"measurement": "glycan array binding signal (z-score)", "setting": "[11]", "value": -0.309},
      {"measurement": "glycan array binding signal (z-score)", "setting": "[12]", "value": -0.32},
      {"measurement": "glycan array binding signal (z-score)", "setting": "[13]", "value": 5.38},
      {"measurement": "glycan array binding signal (z-score)", "setting": "Fuc(a1-3)GlcNAc", "value": 3.92},
      {"measurement": "glycan array binding signal (z-score)", "setting": "[14]", "value": -0.29},
      {"measurement": "glycan array binding signal (z-score)", "setting": "[15]", "value": 1.96},
      {"measurement": "glycan array binding signal (z-score)", "setting": "[16]", "value": 0.019},
      {"measurement": "glycan array binding signal (z-score)", "setting": "[17]", "value": -0.274},
      {"measurement": "glycan array binding signal (z-score)", "setting": "Fuc(a1-4)GlcNAc", "value": 6.22},
      {"measurement": "glycan array binding signal (z-score)", "setting": "Fuc(b1-3)GlcNAc", "value": 4.57},
      {"measurement": "glycan array binding signal (z-score)", "setting": "[18]", "value": -0.303},
      {"measurement": "glycan array binding signal (z-score)", "setting": "[19]", "value": -0.296},
      {"measurement": "glycan array binding signal (z-score)", "setting": "[20]", "value": -0.317},
      {"measurement": "glycan array binding signal (z-score)", "setting": "Gal(b1-3)GlcNAc6S", "value": -0.309},
      {"measurement": "glycan array binding signal (z-score)", "setting": "Gal(b1-4)GlcNAc", "value": -0.324},
      {"measurement": "glycan array binding signal (z-score)", "setting": "[21]", "value": -0.316},
      {"measurement": "glycan array binding signal (z-score)", "setting": "[22]", "value": -0.216}
    ]}
  ]
}
